# Compound activity from PubChem.
# The sample as a whole holds a higher share of hits than the screen did.
# TDP1 cell noCPT – qHTS for Inhibitors of human tyrosyl-DNA phosphodiesterase 1 (TDP1): qHTS in cells in absence of CPT; DT40 Tdp1-/- hTDP1 cells, no CPT, ATP luminescence, 48 h; Potency, µM (highest dose often 46.2 µM), for the others: at the highest dose activity change, negative = growth inhibition, most hits filed as inhibitors; 420,000 compounds, 15% hits; AID 686978, 2013; also: potency is read from the fitted curve at half-maximal effect; nearly all actives have a fitted effect of over 55% in size
#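 Luminescent ATP content (CellTiter-Glo) served as the growth readout. Knockout chicken DT40 cells expressing human TDP1 were exposed to compounds without camptothecin for a minimum 48 hr at 37 °C.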
# ALOX12 inh – Primary qHTS assay for inhibitors of human arachidonate 12S-lipoxygenase (ALOX12): Round 2. Potency, µM (top dose mostly 108 µM), without a hit: at the top dose activity change, negative = inhibition, most hits filed as inhibitors. 580,000 compounds, 1.1% hits. purified 12hLO, xylenol orange hydroperoxide absorbance. AID 1671190, 2021; also: potency is read from the fitted curve at half-maximal effect
# Target sequence (P18054 whole entry, looked up): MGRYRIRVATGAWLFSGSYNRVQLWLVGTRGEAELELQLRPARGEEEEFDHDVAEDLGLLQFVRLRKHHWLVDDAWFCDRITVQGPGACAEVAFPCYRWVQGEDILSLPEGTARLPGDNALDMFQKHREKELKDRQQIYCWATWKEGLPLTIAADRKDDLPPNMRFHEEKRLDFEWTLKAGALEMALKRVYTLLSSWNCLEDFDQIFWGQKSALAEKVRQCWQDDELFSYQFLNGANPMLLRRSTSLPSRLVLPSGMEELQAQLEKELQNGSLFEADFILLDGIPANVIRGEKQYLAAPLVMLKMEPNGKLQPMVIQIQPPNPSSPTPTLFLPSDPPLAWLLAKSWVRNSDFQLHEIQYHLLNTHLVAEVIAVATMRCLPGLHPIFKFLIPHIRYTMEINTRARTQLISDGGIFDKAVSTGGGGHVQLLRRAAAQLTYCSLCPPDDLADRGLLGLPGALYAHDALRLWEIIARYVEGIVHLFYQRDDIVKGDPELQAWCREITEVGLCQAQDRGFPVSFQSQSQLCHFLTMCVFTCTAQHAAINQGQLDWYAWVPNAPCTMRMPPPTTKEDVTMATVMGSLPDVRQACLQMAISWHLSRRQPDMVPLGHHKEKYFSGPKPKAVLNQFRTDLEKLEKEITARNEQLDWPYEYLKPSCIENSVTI
#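 Purified human 12hLO at 150 nM in 25 mM Hepes, 0.01% Triton X-100, pH 7.0, preincubated 15 min at room temperature with compound. Reaction started with 40 uM arachidonic acid, 30 min at room temperature. Hydroperoxide measured by Fe-xylenol orange, 573/405 nm absorbance ratio.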
# TDP1 cell CPT – qHTS for Inhibitors of human tyrosyl-DNA phosphodiesterase 1 (TDP1): qHTS in cells in presence of CPT; chicken DT40 Tdp1-/-;hTDP1 cells + 20 nM CPT, ATP luminescence, 48 h; Potency, µM (doses to about 46.2 µM), for the others: at the top dose activity change, negative = growth inhibition, most hits filed as inhibitors; 420,000 compounds, 12% hits; also: potency is read from the fitted curve at half-maximal effect; nearly all actives have a fitted effect of over 55% in size
#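 Chicken DT40 Tdp1-/- cells stably complemented with human TDP1 were seeded at 400 cells/well in medium containing 20 nM camptothecin, exposed to pin-transferred compounds, and grown at 37 °C for at least 48 hr. Viability was read as ATP luminescence.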
# IL1B secr inh – qHTS for Inhibitors of Inflammasome Signaling: IL-1-beta AlphaLISA Primary Screen. THP-1 LPS/ATP IL-1B secretion, AlphaLISA, 16 h; active compounds read low. activity change, % at 57.5 µM. 360,000 compounds, 4.7% hits. AID 743279, 2014; in the data active = activity change below about -50%; inconclusive = mostly about -30% to -49%
#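 THP-1 cells pretreated 1 hr with compounds (up to 57.5 uM final), then stimulated with LPS (250 ng/mL final) plus ATP (1.25 mM final); secreted IL-1B measured by AlphaLISA after 16 hr, decreased signal indicating inhibition.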
# HT1080 IDH1KD tx – qHTS for induction of synthetic lethality in tumor cells producing 2HG: qHTS for the HT-1080-IDH1KD cell line | HT-1080 IDH1 knockdown viability, ATP luminescence, 48 h | Potency, µM (doses to about 46.1 µM), without a hit: at the highest dose activity, negative = toxicity, hits mostly cytotoxic | 360,000 compounds, 2% hits | AID 686971, 2013;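 also: potency is read from the fitted curve at half-maximal effect; 0% = DMSO wells and -100% = cell-free medium wells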
#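 CellTiter-Glo luminescence after 48 h compound exposure at 37 degrees C of IDH1-knockdown HT-1080 cells in 5% FBS RPMI. %Activity scaled between DMSO wells and cell-free media wells, with curves fitted and assigned curve classes.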
# HT1080NT lethal – qHTS for induction of synthetic lethality in tumor cells producing 2HG: qHTS for the HT-1080-NT fibrosarcoma cell line; HT-1080-NT fibrosarcoma viability, CellTiter-Glo ATP luminescence, 48 h; Potency, µM (highest dose often 46.1 µM), without a hit: at the highest dose activity, negative = less viability, most hits filed as cytotoxic; 360,000 compounds, 1.6% hits;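 also: NT is the 2HG producing partner of a matched IDH1 knockdown line; potency is read from the fitted curve at half-maximal effect; 0% = DMSO-treated cells and -100% = media-only wells without cells; nearly all actives have a fitted effect of over 55% in size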
#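 Compounds were tested in concentration-response format on HT-1080-NT cells for 48 hours at 37 degrees C. Cell viability came from CellTiter-Glo luminescence; curves were classified by r2, response magnitude and activity.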
# * marks the source's active call; other numbers are inactive results; u = inconclusive; x = no result given; [ ] = dose if it differs, or a comment. Unless noted, calls follow the shape of the dose curve; as a rule, active = well fitted curve in the direction sought with a large enough effect; inconclusive = small, poorly fitted or top-dose-only effect, or another doubt; inactive = no such curve, though single readings can be large; an effect the other way counts as inactive or inconclusive. Unless noted, % is scaled to controls: 0 for no effect and ±100 for the full control effect.
SMILES,TDP1 cell noCPT,ALOX12 inh,TDP1 cell CPT,IL1B secr inh,HT1080 IDH1KD tx,HT1080NT lethal
CC(C)CC1(C)NC(=O)N(CC(=O)Nc2ccc3c(c2)CCC3)C1=O (stereo unspecified),26µM*,31%,u,0,-28%,u
COc1ccc(NC(=O)CSc2nnc3ccccn23)cc1S(=O)(=O)N1CCCCC1,x,11%,x,x,x,x
Cn1cc(CN2CCOC[C@H]2c2ncc(-c3ccc(F)cc3F)[nH]2)c2ccccc21,x,3%[176 µM],x,x,x,x
COc1cccc(-c2cc3nc(-c4ccccc4)cc(N4CCC5(CC4)OCCO5)n3n2)c1,21µM*,3%[57.4 µM],u,u,5%[9.24 µM],u
COc1ccc2cc(C(=O)NCC(=O)Nc3c(C)cc(C)cc3C)c(C)nc2c1,x,8%,x,x,x,x
Cn1nc(C(=O)N2CCCN(c3cc(-c4ccc(Cl)cc4)[nH]n3)CC2)c2ccccc21,x,41%,x,x,x,x
O=C(CN1CCN(Cc2ccccc2)CC1)Nc1ccc(Br)cc1,21µM*,59%,u,-8,-3%,9%
CN(CC(=O)Nc1cccc(F)c1)C(=O)CSc1ccccc1,u,u,-10%,-2,-9%,-10%
CC1CCCCN1CCCNc1nc(-c2ccncc2)nc2ccccc12 (stereo unspecified),x,-18%,x,x,x,x
N#Cc1ccc(CSc2ccc3c(c2)OCCCO3)cc1,x,-19%,x,x,x,x
O=C(CCc1ccccc1)NC1CCCc2ccccc21 (stereo unspecified),-25%,-16%,u,6,-3%,1%
CCN(CC)CCCNC(=O)CCNc1nc(Cl)nc2nc[nH]c12,x,-39%,x,x,x,x
OCC1(CCc2ccccc2)CCCN(CCCc2ccccc2)C1 (stereo unspecified),u,u,u,-73*,u,-10%
c1ccc(C(c2ccccc2)N2CCCC3(CCNCC3)C2)cc1,6.5µM*,2%[57.4 µM],9.2µM*,x,x,x
N#CC(/C(=N/S(=O)(=O)c1cccs1)c1ccccc1)c1nc2ccccc2[nH]1 (stereo unspecified),7.3µM*,7%,-25%,1,-11%,-2%
Cc1csc(NC(=O)c2cc([N+](=O)[O-])cc([N+](=O)[O-])c2)n1,23µM*,-25%,u,12,-3%,1%
COc1cc2c(cc1NC(=S)Nc1cccc(C(F)(F)F)c1)oc1ccccc12,29µM*,u,23µM*,-4,u,u
Nc1ccc2[nH]ncc2c1,21µM*,1%,18µM*,9,0%,25%
CC(N[C@H]1CCCC[C@H]1NC(=O)c1ccc(Cl)cc1)c1cccc2ccccc12 (stereo partly specified),x,-4%[57.4 µM],x,x,x,x
Cc1ccc(-c2nnc(-c3cccc4ccccc34)o2)cc1,21µM*,-3%,16µM*,-3,-8%,-4%
Cc1[nH]c2ccccc2c1C(=O)C(C)OC(=O)c1ccccc1F (stereo unspecified),x,-3%,x,x,x,x
CN(Cc1ccccc1)C(=O)c1ccc2c(c1)N(Cc1ccccc1Cl)C(=O)c1ccccc1S2,u,-16%,u,x,x,x
CCc1ccc(OCC(=O)N(Cc2cccs2)c2ccc(Cl)cc2)cc1,u,0%,u,x,x,x
C[C@@]12CCC=C[C@H]1[C@H](c1ccc(/C=C/c3ccccc3)cc1F)N(Cc1ccccc1)C2=O,21µM*,u,15µM*,-19,u,u
COc1cccc(N2CCN(CC(=O)N3CCN(S(=O)(=O)c4ccc(Cl)cc4)CC3)CC2)c1,18µM*,-22%,u,5,-8%,-12%
SMILES,TDP1 cell noCPT,ALOX12 inh,TDP1 cell CPT,IL1B secr inh,HT1080 IDH1KD tx,HT1080NT lethal
C/C(=N\NC(=O)c1ccc(F)cc1)c1ccccn1,1µM*,10%,0.92µM*,-66*,u,u
Cc1ccc(Oc2ccc(S(=O)(=O)N3CCOCC3)cc2C(N)=O)c(-n2nc3ccccc3n2)c1,4.1µM*,0%,3.7µM*,46,4.1µM*,u
Cc1ccc(CNC(=O)COC(=O)c2ccc(Br)cc2)cc1,-5%,-21%,-4%,-14,8%,15%
CCN(CC)S(=O)(=O)c1ccc(C(=O)Nc2nc3c(Cl)cc(Cl)cc3s2)cc1,16µM*,0%,u,x,x,x
COCC(C)Nc1nc(-c2ccsc2)nc2ccccc12 (stereo unspecified),x,7%,x,x,x,x
O=C(c1ccc(F)cc1)C(CN1CCOCC1)c1ccccc1 (stereo unspecified),1.3µM*,-21%,1.8µM*,-64*,5.2µM*,-9%
COc1ccc(Br)cc1C(=O)N/N=C/c1cccnc1,12%,4%,12%,3,8%,19%
COc1ccc(-c2cn[nH]c2-c2ccc(OCc3ccc([N+](=O)[O-])cc3)cc2O)cc1OC,21µM*,10%,u,u,-24%,-22%
COc1ccc(-c2nc(C#N)c(N3CCC(Cc4ccccc4)CC3)o2)cc1OC,x,0%,x,x,x,x
C=CCC(NC(C)=O)C(=O)O (stereo unspecified),x,7%,x,x,x,x
CN(Cc1c(C(=O)N/N=C/c2ccccc2O)nnn1-c1nonc1N)C1CCCCC1,6.5µM*,6%,u,146,u,12µM*
O=C(CC1C(=O)N(c2ccccc2)C(=O)N1CCc1cccs1)Nc1ccc(Cl)cc1 (stereo unspecified),u,u,21µM*,x,x,x
CCCCCn1c(Sc2nc3ccccc3s2)nc2c1c(=O)[nH]c(=O)n2C,u,0%[57.4 µM],16µM*,-8,-5%,-24%
O=C(NCCC1CCCCN1S(=O)(=O)c1cccs1)C(=O)NCc1ccccc1 (stereo unspecified),21µM*,-28%,15µM*,0,-16%,-22%
CCCCOc1ccc(C(=O)C(CN2CCOCC2)c2ccccc2)cc1 (stereo unspecified),15µM*,u,13µM*,-98*,16µM*,13µM*
CC1=C(C(=O)Nc2ccccc2C)C(c2cccs2)n2nc(SCc3cc(C)ccc3C)nc2N1 (stereo unspecified),5.8µM*,u,u,x,x,x
CC(=O)N[C@@H](C)c1nc2ccccc2n1CCCN1CCN(c2nc(-c3ccc(C)cc3)cs2)CC1,1µM*,-1%,1µM*,11,-12%,-17%
